Measurements reported in PubChem BioAssay.
Activity calls are given as the source filed them. Unless noted, the rule behind the calls is not given here.

Key:
[1] = HepG2 liver cancer cell viability effects, profiling panel, resazurin fluorescence, 24 h, PK04 Diversity Set (AID 1172); settings: higher = more signal; note: test concentration not given here
[2] = basal S. cerevisiae growth modulation, no modifier, primary screen, OD600, strain BY4716, 24 h, basal condition (AID 1173); settings: OD600, 24 h, higher = more signal, called active from +8 up or from −8 down
[3] = MM1S myeloma cell viability, profiling panel, resazurin fluorescence, basal, 24 h, PK04 Diversity Set (AID 1174); settings: higher = more signal, called active from +8 up or from −8 down;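 note: MM1S multiple myeloma cell line; test concentration not given here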
[4] = target: Dihydroorotate dehydrogenase (quinone), mitochondrial (Plasmodium falciparum (isolate 3D7)) (UniProt Q08210); assay: PfDHODH enzyme inhibitors, primary screen, biochemical, C-terminal His tag, absorbance 600 nm (AID 1175); settings: DCIP absorbance 600 nm, higher = more signal, called active from +8 up or from −8 down;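 note: recombinant parasite enzyme with a five histidine tag at its C terminus; test concentration not given here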
[5] = P. aeruginosa biofilm formation inhibitors, primary screen, strain PAO1, LB-PBS medium, absorbance 600 nm (AID 1176); note: test concentration not given here; settings: P. aeruginosa PAO1 growth/biofilm, A600, 12 h; higher = more signal
[6] = S. cerevisiae RM11-1a growth modifiers, primary screen, strain RM11-1a, OD600, basal, 24 h (AID 1177); settings: OD600, 24 h, higher = more signal, called active from +8 up or from −8 down;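 note: cultures grown under basal conditions with no added stressor; test concentration not given here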
[7] = E. coli acrAB mutant growth effects, primary screen, E. coli filamentation inducers, strain DRC39, OD650, 24 h (AID 1178); settings: higher = more signal, called active from +8 up or from −8 down;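 note: growth measured as culture turbidity by optical density at 650 nm; test concentration not given here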
[8] = E. coli acrAB mutant growth effects, primary screen, E. coli filamentation inducers, strain DRC39, OD650, 48 h (AID 1179);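 note: screen aims at cell division blockers that make cells filament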; settings: E. coli DRC39 delta-acrAB growth, higher = more signal, called active from +8 up or from −8 down
[9] = RPMI8226 myeloma cell viability, profiling panel, resazurin fluorescence, basal, 24 h, PK04 Diversity Set (AID 1180); settings: higher = more signal;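 note: RPMI8826 multiple myeloma cell line at 5000 cells per well; test concentration not given here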
[10] = target: E3 ubiquitin-protein ligase XIAP (Homo sapiens) (UniProt P98170); assay: XIAP binders, primary screen, biophysical, small-molecule microarray, fluorescence 635 nm (AID 1181); settings: small-molecule microarray binding, higher = more signal;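 note: score merges 667 nm emission and signal to noise over triplicate slides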
Sequence of E3 ubiquitin-protein ligase XIAP (Homo sapiens) (P98170 whole entry, looked up): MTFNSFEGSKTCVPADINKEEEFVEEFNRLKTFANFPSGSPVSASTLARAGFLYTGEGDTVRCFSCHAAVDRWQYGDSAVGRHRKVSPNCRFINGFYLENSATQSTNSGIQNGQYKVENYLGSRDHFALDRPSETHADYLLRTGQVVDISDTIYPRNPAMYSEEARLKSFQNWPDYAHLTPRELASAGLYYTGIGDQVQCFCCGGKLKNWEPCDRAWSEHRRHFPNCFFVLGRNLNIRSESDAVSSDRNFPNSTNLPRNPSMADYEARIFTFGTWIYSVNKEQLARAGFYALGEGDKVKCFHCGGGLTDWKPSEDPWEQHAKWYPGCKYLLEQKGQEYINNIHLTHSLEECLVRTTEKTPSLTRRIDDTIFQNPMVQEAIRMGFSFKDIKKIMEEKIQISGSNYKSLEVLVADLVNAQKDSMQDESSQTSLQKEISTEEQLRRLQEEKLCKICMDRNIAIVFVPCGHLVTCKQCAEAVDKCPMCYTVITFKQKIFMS

Sequence of Dihydroorotate dehydrogenase (quinone), mitochondrial (Plasmodium falciparum (isolate 3D7)) (Q08210 whole entry, looked up): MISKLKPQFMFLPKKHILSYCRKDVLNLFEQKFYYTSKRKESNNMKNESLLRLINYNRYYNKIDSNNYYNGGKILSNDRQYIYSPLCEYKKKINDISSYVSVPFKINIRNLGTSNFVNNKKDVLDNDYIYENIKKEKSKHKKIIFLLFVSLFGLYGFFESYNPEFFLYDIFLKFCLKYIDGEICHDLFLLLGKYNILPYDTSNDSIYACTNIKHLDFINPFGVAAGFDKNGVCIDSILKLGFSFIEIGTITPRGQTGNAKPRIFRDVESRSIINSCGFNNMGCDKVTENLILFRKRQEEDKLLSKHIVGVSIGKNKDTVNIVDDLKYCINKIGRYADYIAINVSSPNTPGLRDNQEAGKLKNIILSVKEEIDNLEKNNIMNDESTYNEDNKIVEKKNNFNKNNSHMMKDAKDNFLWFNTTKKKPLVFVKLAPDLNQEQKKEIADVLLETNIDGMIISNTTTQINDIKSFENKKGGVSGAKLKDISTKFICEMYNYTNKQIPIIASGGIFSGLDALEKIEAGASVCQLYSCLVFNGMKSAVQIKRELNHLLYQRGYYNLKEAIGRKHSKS

SMILES | z-score [1] | z-score [2] | z-score [3] | composite z-score [4] | z-score [5] | z-score [6] | z-score [7] | z-score [8] | z-score [9] | composite z-score [10]
CN(C)C(=O)[C@]1(CCC(=O)OC(C)(C)C)N=C(c2ccc(OCCCO)cc2)O[C@@H]1c1ccccc1CN=[N+]=[N-] | 1.52 | -0.756 (inactive) | 0.136 (inactive) | -0.369 (inactive) | -0.36 (inactive) | -0.0274 (inactive) | 0.0547 (inactive) | -0.0727 (inactive) | 0.471 | -0.0501
O=C(O)[C@@H]1C[C@@H]2C(=O)N3CCC[C@H]3C(=O)N2[C@@H]1c1ccc(O)cc1 | -0.155 | -1.8 (inactive) | -0.695 (inactive) | -1.7 (inactive) | 1.03 (inactive) | -0.113 (inactive) | 0.437 (inactive) | -0.535 (inactive) | 0.16 | 0.0721
CC(C)C(CO)N1C(=O)[C@@H]2C3C(=O)OCCC/C=C\[C@H]3OC23C=CCN(c2ccc4ccccc4c2)C(=O)[C@@H]13 (stereo not given in full) | -0.507 | 0.267 (inactive) | -0.235 (inactive) | -0.42 (inactive) | -0.292 (inactive) | -0.259 (inactive) | -0.275 (inactive) | -0.24 (inactive) | -0.344 | 0.683
COCCOC(=O)N1C(=O)[C@@]2(c3ccccc31)[C@H](C(=O)NC[C@H](O)c1ccccc1)[C@H]1C(=O)O[C@H](c3ccccc3)[C@H](c3ccccc3)N1[C@@H]2c1ccc(O)cc1 | 0.248 | 0.64 (inactive) | -0.65 (inactive) | -0.0106 (inactive) | 0.269 (inactive) | 1.64 (inactive) | -0.236 (inactive) | -0.803 (inactive) | -0.773 | -0.103
O=C1C[C@]2(c3ccc([N+](=O)[O-])cc3)C(=O)N(C3CC3)c3cc(CO)ccc3[C@H]2N1CC12CC3CC(CC(C3)C1)C2 | -0.742 | 0.359 (inactive) | -0.118 (inactive) | -3.84 (inactive) | 0.677 (inactive) | 0.866 (inactive) | -0.292 (inactive) | -0.616 (inactive) | 0.0683 | -0.158
CCCC=C(CCC)[C@@H](NC(=O)c1cccs1)c1ccc(C(=O)OC)cc1 | 0.756 | 1.07 (inactive) | 0.645 (inactive) | 0.519 (inactive) | -0.94 (inactive) | -0.27 (inactive) | 0.204 (inactive) | -0.814 (inactive) | 0.429 | -0.031
CC(C)N1C(=O)c2ccccc2[C@@H](C(=O)NCCN2CCOCC2)[C@@H]1c1ccc(CO)cc1 | -0.229 | 0.525 (inactive) | -0.401 (inactive) | 0.184 (inactive) | 0.429 (inactive) | 0.985 (inactive) | 0.0059 (inactive) | -0.434 (inactive) | -0.0956 | -0.465
COC(=O)[C@@]1(Cc2ccc(OC)cc2)[C@H]2c3cc(C(=O)N(C)C)n(Cc4ccc(OC(F)(F)F)cc4)c3C[C@H]2CN1C(=O)c1ccccc1 | -0.409 | 0.633 (inactive) | -6.89 (inactive) | 0.546 (inactive) | 0.619 (inactive) | 1.63 (inactive) | -0.728 (inactive) | -0.804 (inactive) | -3.56 | 0.422
Cc1ccc(NN2C(C(O)c3c(F)cccc3Cl)C=CC3C(=O)N(C4CCCCC4)C(=O)C32)cc1 (stereo not given) | 0.703 | -0.074 (inactive) | 0.0812 (inactive) | -1.12 (inactive) | 1.47 (inactive) | -0.717 (inactive) | -0.452 (inactive) | 0.432 (inactive) | 0.262 | 0.122
O=C1OCCC/C=C\[C@H]2OC34C=CCN(c5ccc6ccccc6c5)C(=O)[C@H]3N(CCO)C(=O)[C@@H]4C12 (stereo not given in full) | -0.75 | 0.307 (inactive) | -0.997 (inactive) | 0.257 (inactive) | -0.634 (inactive) | 0.571 (inactive) | -0.937 (inactive) | -1.04 (inactive) | -0.15 | 0.275
O=C1N(CCS(=O)(=O)c2ccccc2)c2ccccc2[C@H]2OC(c3ccc(OCCCO)cc3)=N[C@@]12Cc1ccccc1 | 0.676 | -0.148 (inactive) | -2.38 (inactive) | -0.0331 (inactive) | 0.755 (inactive) | 2.01 (inactive) | 2.46 (inactive) | 1.13 (inactive) | -1.96 | 0.211
COC(=O)[C@@]1(Cc2ccc(F)cc2)[C@H]2c3cc(C(=O)N4CCCC4)n(Cc4ccc(C)c(F)c4F)c3C[C@H]2CN1C(=O)c1ccccc1 | -1.15 | 0.289 (inactive) | -1.42 (inactive) | -1.23 (inactive) | 1 (inactive) | 0.22 (inactive) | -0.107 (inactive) | -0.11 (inactive) | -0.588 | -0.0483
CCCC#C[Si](O[C@H](CC)c1cn([C@H](C)c2ccccc2)nn1)(C(C)C)C(C)C | 0.186 | -12.9 (active) | -0.098 (inactive) | 0.738 (inactive) | -0.677 (inactive) | 0.75 (inactive) | 1.4 (inactive) | 1.06 (inactive) | 1.29 | 0.274
CS(=O)(=O)CCOC(=O)C1=CC(c2ccc(CO)cc2)=CC(C2CC2)N(Cc2sc3ccccc3c2Cl)C=C1C(=O)OCCS(C)(=O)=O (stereo not given) | 0.315 | -5.45 (inactive) | -2.63 (inactive) | -1.26 (inactive) | -0.563 (inactive) | 0.272 (inactive) | -3.53 (inactive) | -2.01 (inactive) | -1.85 | 0.0049
COc1ccc(CCNC(=O)[C@@]2(Sc3ccc(C)cc3)CC(=O)N(Cc3ccccc3C(F)(F)F)[C@@H]2c2ccc(CO)cc2I)cc1 | 0.267 | -5.78 (inactive) | -2.05 (inactive) | -1.6 (inactive) | -0.171 (inactive) | -1.77 (inactive) | 0.0424 (inactive) | 0.189 (inactive) | -1.72 | 0.1
